Measured values taken from the supplement of paper PMC10646978.
± gives the standard deviation.

How the values were obtained:
Conditions in all cases: modulator concentration 10 µM
[1] = system: RAW-Dual (murine macrophage reporter line); assay: NF-kB reporter (SEAP) activity fold change vs agonist alone; higher = enhanced NF-kB activity
Method in brief: (§1)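 RAW-Dual murine macrophage reporter cells were plated at 50 000 per well in 384-well plates, pin-transferred compound to 10 μM final, and pre-incubated for 1 hour at 37 °C before a PRR agonist was added and the cells incubated overnight. NF-κB activity was read from supernatant SEAP with QUANTI-Blue at 620 nm absorbance, and IRF activity from Lucia luciferase with QUANTI-Luc by luminescence. Each signal was expressed as fold change by dividing by the mean agonist-only control on the same plate. Two replicate plates were averaged, with errors obtained by propagation.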

[2] = system: RAW-Dual (murine macrophage reporter line); assay: IRF reporter (Lucia luciferase) activity fold change vs agonist alone; higher = enhanced IRF activity
Method in brief: as §1

[3] = system: RAW-Dual (murine macrophage reporter line); assay: viability score (confluency relative to resting cells, overnight) (fraction); higher = more viable, active = viable (0.7 or more)
Method in brief: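 Confluency was the readout: RAW-Dual macrophages were imaged with IncuCyte after an overnight exposure to compound at 10 μM final. IncuCyte software produced two masks over all imaged wells. The viability score expresses confluency against resting cells, and both masks had to exceed 70% of resting cells for a compound to meet the cutoff.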

[4] = agonist: CpG ODN 1826 0.5 ug/mL

| Structure (SMILES) | NF-kB reporter [1, 4] | NF-kB reporter ([1]; agonist: LPS 0.1 ug/mL) | NF-kB reporter ([1]; agonist: MPLA […]) | IRF reporter ([2]; agonist: 3'3'-cGAMP 10 ug/mL) | IRF reporter ([2]; agonist: LPS 0.1 ug/mL) | IRF reporter ([2]; agonist: MPLA […]) | viability score [3] |
| --- | --- | --- | --- | --- | --- | --- | --- |
| c1ccc2c(c1)Nc1ccccc1S2 | 1.02 ± 0.25 | 0.934 ± 0.048 | 0.881 ± 0.11 | 0.778 ± 0.026 | 1.31 ± 0.25 | 1.32 ± 0.13 | 0.939 (active) |
| O=C(O)CC[N+](=O)[O-] | 0.87 ± 0.22 | 0.979 ± 0.066 | 0.974 ± 0.063 | 0.912 ± 0.086 | 0.96 ± 0.23 | 0.933 ± 0.12 | 1 (active) |
| COc1ccc2c(c1)[nH]c1c(C)nccc12 | 0.6 ± 0.047 | 0.885 ± 0.074 | 0.949 ± 0.09 | 0.431 ± 0.019 | 0.653 ± 0.11 | 0.594 ± 0.11 | 1.03 (active) |
| Nc1ccncc1 | 1 ± 0.24 | 1.03 ± 0.078 | 0.879 ± 0.056 | 0.514 ± 0.022 | 0.929 ± 0.11 | 0.976 ± 0.25 | 0.858 (active) |
| COc1ccc(C(CN(C)C)C2(O)CCCCC2)cc1.Cl (stereo unspecified) | 1.07 ± 0.08 | 1.06 ± 0.1 | 0.971 ± 0.056 | 1.07 ± 0.22 | 0.867 ± 0.052 | 0.928 ± 0.081 | 1 (active) |
| COc1ccc(CCNCc2ccc3ccccc3c2)cc1 | 0.853 ± 0.068 | 0.755 ± 0.051 | 1.65 ± 0.11 | 0.88 ± 0.06 | 0.98 ± 0.13 | 2.58 ± 0.29 | 0.123 (inactive) |
| Nc1nc(N)nc(NC2CC2)n1 | 1.47 ± 0.063 | 1.15 ± 0.1 | 1.67 ± 0.39 | 0.614 ± 0.064 | 0.992 ± 0.24 | 0.892 ± 0.33 | 0.987 (active) |
| CC(C)=CCOc1c2occc2cc2ccc(=O)oc12 | 1.13 ± 0.27 | 0.823 ± 0.064 | 0.957 ± 0.088 | 1.09 ± 0.047 | 1.47 ± 0.17 | 1.58 ± 0.21 | 0.95 (active) |
| C#CCOc1ccc(C=C2C(=O)NC(=O)N(c3cc(OC)c(Cl)cc3OC)C2=O)cc1Cl | 1.1 ± 0.1 | 1 ± 0.059 | 0.899 ± 0.056 | 0.952 ± 0.051 | 1.15 ± 0.12 | 0.887 ± 0.055 | 1.01 (active) |
| CN1Cc2c(ccc3c2OCO3)C2C(O)Cc3cc4c(cc3C21)OCO4 (stereo unspecified) | 1.75 ± 0.13 | 1.49 ± 0.12 | 1.79 ± 0.19 | 0.269 ± 0.012 | 1.64 ± 0.22 | 2 ± 0.38 | 0.883 (active) |
| CN1C(=O)NC(=O)C(=Cc2ccc([N+](=O)[O-])s2)C1=O | 1.12 ± 0.12 | 1.08 ± 0.07 | 1.05 ± 0.036 | 0.895 ± 0.098 | 0.925 ± 0.12 | 0.914 ± 0.19 | 1 (active) |
| CCCC(=O)c1ccc(N2CCN(C)CC2)c(F)c1 | 0.956 ± 0.097 | 0.876 ± 0.1 | 0.906 ± 0.088 | 1.02 ± 0.056 | 1.22 ± 0.17 | 1.27 ± 0.24 | 1.03 (active) |
| Cc1cccc(COc2ccc(C=C3C(=O)NC(=S)NC3=O)cc2)c1 | 0.855 ± 0.07 | 0.875 ± 0.047 | 1.14 ± 0.099 | 0.844 ± 0.056 | 0.992 ± 0.093 | 0.969 ± 0.12 | 0.981 (active) |
| Cc1cc(C(=O)N2C3CCC2c2cncnc2C3)n(C)n1 (stereo unspecified) | 0.979 ± 0.074 | 1.01 ± 0.085 | 0.917 ± 0.046 | 0.983 ± 0.085 | 1.19 ± 0.096 | 1.11 ± 0.22 | 1 (active) |
| COc1cc2c(cc1O)CC1c3c(cc(O)c(OC)c3-2)CCN1C (stereo unspecified) | 0.916 ± 0.23 | 0.96 ± 0.078 | 0.924 ± 0.092 | 0.881 ± 0.03 | 1.17 ± 0.16 | 1.12 ± 0.11 | 0.999 (active) |
| Cl.Clc1ccc(C(OCCN2CCCCC2)c2ccccc2)cc1 (stereo unspecified) | 0.656 ± 0.26 | 0.756 ± 0.051 | 0.721 ± 0.049 | 0.543 ± 0.023 | 1.25 ± 0.15 | 1.24 ± 0.14 | 0.652 (inactive) |
| CC(=O)OC1CCC2(C)C(=CCC3C4CCC(=O)C4(C)CCC32)C1 (stereo unspecified) | 0.92 ± 0.084 | 0.901 ± 0.076 | 0.863 ± 0.092 | 0.969 ± 0.031 | 1.08 ± 0.095 | 1.15 ± 0.13 | 1 (active) |
| COc1cc(CNCCc2ccc(OC)c(OC)c2)cc(OC)c1 | 0.973 ± 0.078 | 0.959 ± 0.14 | 0.989 ± 0.093 | 1.02 ± 0.032 | 1.22 ± 0.13 | 1.45 ± 0.18 | 1.02 (active) |
| O=Cc1cn(Cc2cccc3ccccc23)c2ccccc12 | 0.959 ± 0.16 | 1.01 ± 0.11 | 1.16 ± 0.12 | 1.09 ± 0.03 | 1.25 ± 0.28 | 1.23 ± 0.25 | 0.989 (active) |
| O=C(NCCN1CCOCC1)c1ccc(Cl)nc1 | 0.917 ± 0.17 | 1.15 ± 0.13 | 0.995 ± 0.1 | 0.987 ± 0.026 | 1.12 ± 0.21 | 1.09 ± 0.13 | 0.972 (active) |
| c1cc2c(cc1C1OCC3C(c4ccc5c(c4)OCO5)OCC13)OCO2 (stereo unspecified) | 0.745 ± 0.22 | 1.16 ± 0.058 | 1.1 ± 0.082 | 0.841 ± 0.041 | 1.22 ± 0.17 | 1.24 ± 0.12 | 1 (active) |
| O=C1NC(=O)C(=CNc2cccc(O)c2)C(=O)N1 | 0.859 ± 0.075 | 0.914 ± 0.053 | 1.09 ± 0.13 | 0.977 ± 0.062 | 1.43 ± 0.1 | 1.6 ± 0.17 | 1.01 (active) |
| CN1C2CCC1CC(OC(=O)C(CO)c1ccccc1)C2 (stereo unspecified) | 1.23 ± 0.29 | 1.19 ± 0.083 | 1.14 ± 0.098 | 0.91 ± 0.032 | 1.24 ± 0.15 | 1.15 ± 0.16 | 0.986 (active) |
| COc1ccccc1N1C(=O)C(=Cc2ccc(C)s2)C(=O)NC1=S | 1.07 ± 0.11 | 1.08 ± 0.093 | 0.973 ± 0.084 | 0.953 ± 0.049 | 1.8 ± 0.28 | 1.39 ± 0.14 | 0.992 (active) |
| C1CCc2nnnn2CC1 [Prestw-162] | 1.27 ± 0.3 | 0.966 ± 0.18 | 1.03 ± 0.1 | 0.941 ± 0.039 | 1.11 ± 0.17 | 1.03 ± 0.23 | 1.01 (active) |
| Cc1cc(C(C#N)c2ccc(Cl)cc2)c(Cl)cc1NC(=O)c1cc(I)cc(I)c1O (stereo unspecified) | 0.812 ± 0.14 | 0.999 ± 0.15 | 0.834 ± 0.055 | 0.731 ± 0.058 | 1.3 ± 0.11 | 1.02 ± 0.085 | 0.389 (inactive) |
| Cc1c(NN=C2C(=O)NC(=O)NC2=O)c(=O)n(-c2ccccc2)n1C | 1.02 ± 0.1 | 1.03 ± 0.086 | 0.958 ± 0.042 | 0.951 ± 0.13 | 1.08 ± 0.096 | 0.932 ± 0.14 | 0.999 (active) |
| CN1C(=O)NC(=O)C(=Cc2ccc([N+](=O)[O-])o2)C1=O | 0.875 ± 0.069 | 1.06 ± 0.083 | 1 ± 0.12 | 0.92 ± 0.066 | 1.24 ± 0.14 | 0.961 ± 0.061 | 1.02 (active) |
